Screening results: PubChem, National Center for Advancing Translational Sciences (NCATS)
Only some compounds are listed: those with a hit (about 2.3% of all), similar ones and a draw of the others.
Tau fibril ThT – inhibitors of human tau fibril formation, thioflavin T binding; Potency, µM (doses to about 57.4 µM), for the others: at the highest dose activity, negative = inhibition, most hits filed as inhibitors; P10636; recombinant tau K18 P301L, heparin-induced fibrillization, ThT fluorescence; 270,000 compounds, 2.1% hits; also: potency is read from the fitted curve at half-maximal effect; nearly all actives have a fitted effect of over 55% in size
Target sequence (P10636 561-689 P618L limits assumed): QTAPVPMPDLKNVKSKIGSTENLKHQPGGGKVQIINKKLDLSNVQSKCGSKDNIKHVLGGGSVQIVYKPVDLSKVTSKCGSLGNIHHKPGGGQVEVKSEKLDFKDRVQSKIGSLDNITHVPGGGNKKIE
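Heparin-induced (20 uM) aggregation of recombinant human K18 P301L tau, 15 uM unlabeled with 0.24 uM labeled, pH 7 acetate buffer, 6 hr at 37 C with compound. Fibrils quantified by 30 uM ThT fluorescence after 1 hr ambient incubation.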
Tau fibril FP – tau fibrillization inhibition (FP) | 280,000 compounds, 0.39% hits | P10636 | Potency, µM (titrated, usually from 57.7 µM), without a hit: at the top dose activity, negative = inhibition, actives largely listed as inhibitors | K18 P301L tau heparin fibrillization, Alexa594 FP, 6 h; also: potency is read from the fitted curve at half-maximal effect; nearly all actives have a fitted effect of over 55% in size
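Compound effects on tau fibrillization are measured by Alexa 594 fluorescence polarization (ex 555, em 632 nm). K18 P301L tau is used at 15 uM with 0.24 uM labeled tracer, and 20 uM heparin induces aggregation over 6 hr at 37 C.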
USP1 inh – USP1/UAF1 (human) deubiquitinase inhibition. O94782. recombinant USP1/UAF1, Ub-Rhodamine cleavage fluorescence. Potency, µM (highest dose often 57.1 µM), inactives show top-dose activity change, negative = inhibition, usual class: inhibitors. 390,000 compounds, 0.23% hits; also: potency is read from the fitted curve at half-maximal effect; nearly all actives have a fitted effect of over 60% in size
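1 nM enzyme complex + cpd, 15 min RT; start with Ub-Rho 150nM final; kinetic fluorescence ex 480/em 540, 6 reads q60 s. Buffer 50mM HEPES pH 7.8, 0.5mM EDTA, 0.1 mg/ml BSA, 1mM TCEP, 0.01% Tween-20.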
Tau fluor cs – counter-screen for tau fibril formation inhibitors; tau K18 P301L (four-repeat tau fragment) Alexa594 fluorescence, heparin fibrillization; Potency, µM (doses to about 57.7 µM), without a hit: at the top dose activity change, negative = decrease; 280,000 compounds, 0.93% hits; also: potency is read from the fitted curve at half-maximal effect; nearly all actives have a fitted effect of over 55% in size
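Human K18 P301L tau (15 uM unlabeled plus 0.24 uM Alexa 594-labeled, final) in 100 mM sodium acetate pH 7 was mixed with compound and 20 uM heparin and incubated 6 hr at 37 C.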
Coupling enz – inhibits coupling enzyme system, counter-screen for aldolase hits. AID 2472. activity change, negative = inhibition, % at 58.2 µM, hits read low. coupling enzyme system counterscreen, AmpLite Red fluorescence. 290,000 compounds, 0.67% hits; in the data active = activity change below about -30%
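Counterscreen of the coupled detection system alone, without aldolase: glyceraldehyde-3-phosphate coupling enzymes plus AmpLite Red readout. Compounds at 57.5 uM final, 10 min RT preincubation, 20 min RT reaction, fluorescence 525/598 nm.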
* marks the source's active call; other numbers are inactive results; u = inconclusive; x = no result given; [ ] = another dose, or the depositor's remark. Unless noted, calls follow the shape of the dose curve; as a rule, active = well fitted curve in the direction sought with a large enough effect; inconclusive = small, poorly fitted or top-dose-only effect, or another doubt; inactive = no such curve, though single readings can be large; an effect the other way counts as inactive or inconclusive. % is scaled to controls: 0 for no effect and ±100 for the full control effect.

SMILES	Tau fibril ThT	Tau fibril FP	USP1 inh	Tau fluor cs	Coupling enz
COC(=O)c1c(SCC(=O)Nc2cccc(Cl)c2C)[nH]c2ccccc2c1=O	16µM*	u	-20%	-27%	x
Oc1ccc(NCc2ccccc2OCc2ccc(Cl)cc2)cc1	14µM*	-15%	u	u	x
COc1ccc(Cn2ccnc2SCC(=O)Nc2ccc3c(c2)OCCO3)cc1	-3%	12%	-17%	-8%	x
S=C1Cc2ccccc2N1	0.71µM*	u	28µM*	8.9µM*[quencher]	0
O=C(CN1CCCCC1)Nc1nnc(-c2ccc([N+](=O)[O-])cc2)s1	13µM*	-2%	-23%	-15%	2
COc1ccc(CC(=O)N/N=C(\C)c2cccnc2)cc1	x	x	-23%	x	1
CCOC(=O)Cc1csc(NC(=O)c2sc3nc4c(C)cc(C)cc4cc3c2N)n1	16µM*	3%	u	u	5
O=S(=O)(NCC(Nc1ccc(Cl)cc1)c1ccccc1)c1ccccc1 (configuration not stated)	8%	-2%	-22%	8.9µM*[quencher]	-1
Cc1[nH]c2ccccc2c1CCNS(=O)(=O)c1ccc(S(N)(=O)=O)cc1	x	x	-22%	x	3
COc1cccc(NC(CNS(=O)(=O)c2ccc(C)cc2)c2ccccc2)c1 (configuration not stated)	-8%	7%	-6%	u	x
CCOC(=O)c1cccc(NC(=O)c2cc3c(=O)n(Cc4ccccc4)ccc3nc2C)c1	-12%	-4%	-15%	-9%	x
CN1C=CC2=C(C#N)C(N)C(C#N)(C#N)[C@H](c3ccccc3)[C@H]2C1 (some centres not stated)	u	u	-13%	-18%	-30*
Clc1cccc(-c2nc3ccccn3c2Nc2ccc3c(c2)OCCO3)c1	u	u	-17%	7.9µM*[quencher]	x
CCCCN(C)CC(O)Cn1cc(/C=C/C(=O)c2ccc(Br)cc2)c2ccccc21 (configuration not stated)	20µM*	10%	u	u	x
O=c1c(N2CCc3ccccc3C2)csc2ccccc12	14µM*	0%	-10%	-21%	x
COc1ccc(C(=O)/C=C(\C)Nc2ccc3c(c2)OCO3)cc1	13µM*	6%	-13%	u	x
COc1ccccc1C(=O)Nc1ccc(-c2cc(C(F)(F)F)nn2-c2ccccc2)cc1	-8%	u	-30%	-29%	x
CC(=O)N1CCC(N(Cc2ccc(C)o2)C(=O)Nc2ccc(C)cc2)CC1	-6%	0%	u	-6%	x
O=S(=O)(CS(=O)(=O)c1ccccc1)c1ccccc1	x	x	-25%	x	x
COC(=O)c1cnn(C(=O)c2ccccc2Br)c1N	-3%	5%	-1%	-2%	-37*
CCCCC[C@H](O)C/C=C1/C(=O)C=C[C@@H]1C/C=C\CCCC(=O)O	u	-14%	x	3%	3
CCN1C/C(=C/c2ccc(OC)c(O)c2)C(=O)/C(=C/c2ccc(OC)c(O)c2)C1	14µM*	u	-18%	-28%	-6
COc1ccc(S(=O)(=O)N(C(=O)c2ccco2)c2cc3sc(=O)oc3c3ccccc23)cc1	13µM*	20µM*	-11%	u	-10
COc1ccc(/C=N/Nc2nnc(C)n2N)cc1OC	28µM*	u	u	-19%	-40*
CCOC(=O)c1c2c(n(Cc3ccccc3)c1C)C(=O)C(=O)c1ccccc1-2	x	x	2.5µM*	x	x
SMILES	Tau fibril ThT	Tau fibril FP	USP1 inh	Tau fluor cs	Coupling enz
CCOC(=O)c1ccccc1NC(=O)N1CCCn2nc(C)cc21	-7%	-8%	-9%	-12%	x
CCc1sc(Nc2cccc(Cl)c2C)nc1-c1cc2cccc(OC)c2oc1=O	u	2%	-19%	-27%	x
Oc1ccc(N=Nc2n[nH]c(-c3ccc(Cl)cc3)n2)cc1	1.8µM*	4%	-22%	u	-2
CO/N=C(\C)CCN1CCCCc2nc(C)c(C)cc21	-4%[11.5 µM]	2%[11.6 µM]	x	-5%[11.6 µM]	-14
Cc1oc2ncnc(N3CCCCC3)c2c1C(=O)NCC1CCN(Cc2cccc(F)c2)CC1	4%	0%	-15%	3%	x
COc1ccc(NC(=O)CCS(=O)(=O)c2cc3c(cc2C)NC(=O)CO3)cc1Cl	-15%	-7%	-23%	u	x
O=C(C1CCN(S(=O)(=O)c2cccc3nonc23)CC1)N1CCN(c2ccc(F)cc2)CC1	-15%	u	-7%	-20%	x
CC1=C(/C=C/C(C)=C/C=C/C(C)=C\C(=O)O)C(C)(C)CCC1	-10%	-1%	8%	0%	7
Cc1cc(Nc2cccc(Cl)c2)nc2ccc(NC(=O)Cc3c(F)cccc3Cl)cc12	u	-13%	-12%	7.9µM*[quencher]	x
COc1ccc(N2C(=O)[C@@H]3[C@H](C2=O)[C@H](C(=O)c2ccc(OC(C)=O)cc2)N2N=CC=C[C@@H]32)cc1	u	-5%	x	-16%	-14
O=C(NCCO)Nc1ccc2nsnc2c1	4%	-4%	2%	6%	-4
CCc1ccc(-c2cc(C(=O)N/N=C/c3c[nH]c4ccccc34)[nH]n2)cc1	u	-6%	-4%	10µM*[quencher]	-2
Cc1ccc([N+](=O)[O-])cc1NC(=O)c1cccs1	5%	2%	-6%	1%	4
CCC(CC)=NNc1cccc([N+](=O)[O-])c1	6%	6%	-21%	-2%	1
CCn1ncc(/C=C2/SC(=S)NC2=O)c1C	-13%	2%	-14%	7%	0
Cc1ccccc1OCCCN1C(=O)C(=O)c2cccc(C)c21	22µM*	-15%	-20%	-21%	-14
Cc1ccc(-n2ncc(Br)c(Br)c2=O)cc1	16µM*	u	-26%	-19%	-1
COC(=O)c1cc(N=Nc2c(C)[nH]c3ccccc23)cc(C(=O)OC)c1	u	2%	-19%	u	2
Cc1cccc(C)c1OCc1nc2ccccc2c(=O)n1/N=C/c1c[nH]c2ccccc12	-5%	u	-23%	3.5µM*[quencher]	-2
O=C(N=Nc1c(O)[nH]c2ccccc12)c1cccc(S(=O)(=O)Nc2ccccc2Cl)c1	u	-13%	-10%	-27%	-2
O=C(Cn1c(=O)n(Cc2ccc(C(=O)NCc3ccc4c(c3)OCO4)cc2)c(=O)c2ccccc21)Nc1ccccc1F	3%	u	-22%	-15%	x
